{"source": "PubChem BioAssay", "note": "Values without a mark were called inactive. Activity calls are given as the source filed them. Rule as the data show it: active = inhibition above about 36%; inactive = the rest."}
{"tested_on": "transactivating tegument protein VP16 (Human herpesvirus 1)", "test": "VP16 transactivation reporter inhibitors, counter-screen for SRC2 inhibitor project, cell-based, luminescence, single concentration (AID 652007)", "details": "cell-based VP16 transactivation luciferase reporter, at 8.9 µM, active compounds read high"}
{"smiles": "COc1ccc(C(=O)/C=C/Nc2ccccn2)cc1", "inhibition": "3.41%"}
{"smiles": "COCCN(C(=O)CC1C(=O)NCCN1Cc1ccc(-c2ccccc2)cc1)C(C)C", "note": "(stereo not given)", "inhibition": "-1.75%"}
{"smiles": "CC(C)N=C(NS(=O)(=O)c1ccccc1)C(Cl)(Cl)Cl", "inhibition": "7.46%"}
{"smiles": "Cc1nc2ccccc2c2c1C(=O)N(c1ccc(C(=O)O)cc1)C2=O", "inhibition": "-3.24%"}
{"smiles": "O=S(=O)(c1ccc(Cl)cc1)N1CCCC1c1nc(-c2ccc(Cl)cc2)no1", "note": "(stereo not given)", "inhibition": "-5.4%"}
{"smiles": "O=C(CCl)N(Cc1cc(=O)[nH]c2ccccc12)c1ccccc1", "inhibition": "38.6% (active)"}
{"smiles": "COc1ccc(CNn2c(-c3cccs3)nc3ccccc3c2=O)cc1OC", "inhibition": "-9.43%"}
{"smiles": "CN1/C(=C\\C=C2/SC(=S)NC2=O)C(C)(C)c2ccccc21", "inhibition": "8.01%"}
{"smiles": "O=C(O)CCC(=O)Nc1ccc(C(=O)OC2CCCCC2)cc1", "inhibition": "11.1%"}
{"smiles": "NC(Cc1ccc(Cl)cc1)c1csc(NC(=O)NCC2CCCCC2)n1", "note": "(stereo not given)", "inhibition": "-2.01%"}
{"smiles": "CC(=O)Nc1cccc(NC(=O)CSc2nc(C3CC3)nc3ccccc23)c1", "inhibition": "-2.73%"}
{"smiles": "COc1cc(CNc2ccc3[nH]c(=O)[nH]c3c2)cc(Br)c1OCc1ccc(F)cc1", "inhibition": "1.78%"}
{"smiles": "COC(=O)c1nn(-c2ccc3c(c2)CCN3C(C)=O)cc1O", "inhibition": "-21.8%"}
{"smiles": "O=C(COC(=O)c1cccc(F)c1)Nc1cccc(S(=O)(=O)N2CCCCC2)c1", "inhibition": "1.01%"}
{"smiles": "Cc1ccc(C(=O)c2cnc3ccccc3c2-c2ccccc2)cc1", "inhibition": "-3.52%"}
{"smiles": "COc1ccc(/C=C2\\SC(=S)N(CCCC(=O)N3CCN(C)CC3)C2=O)cc1", "inhibition": "-11.9%"}
{"smiles": "CCN(CC)S(=O)(=O)c1ccc(NC(=O)Nc2cccc(C(F)(F)F)c2)cc1", "inhibition": "-13.1%"}
{"smiles": "Cc1ccc(C(=O)Nc2nc3ccccc3[nH]2)cc1", "inhibition": "-3.8%"}
{"smiles": "Cc1nc(SCc2ccc(C(=O)O)cc2)nc2c1CCCC2", "inhibition": "10.8%"}
{"smiles": "COc1ccccc1/C=C/C(=O)c1cc(Br)ccc1OC(=O)c1ccco1", "inhibition": "-1.7%"}
{"smiles": "COc1ccc(S(=O)(=O)Nc2cc(Sc3ncn[nH]3)c(O)c3ccccc23)cc1", "inhibition": "26.7%"}
{"smiles": "CC(=O)C1=CCC(c2ccccc2Cl)N(S(=O)(=O)c2ccc(C)cc2)C1", "note": "(stereo not given)", "inhibition": "13.9%"}
{"smiles": "O=C(NCC1COc2ccccc2O1)c1cccc(S(=O)(=O)N2CCN(c3ccccc3)CC2)c1", "note": "(stereo not given)", "inhibition": "-4.6%"}
{"smiles": "CC1CCC(C(C)C)C(OCC(O)CN2CCCC(C)C2)C1", "note": "(stereo not given)", "inhibition": "-4.71%"}
{"smiles": "CCOc1ccc(-c2cc(CCCC(=O)NCc3ccco3)no2)cc1", "inhibition": "16.9%"}
{"smiles": "Nc1nonc1C(=O)NCCNCc1cc(Br)ccc1OCc1ccc(F)cc1", "inhibition": "1.07%"}
{"smiles": "O=C(c1ccccc1)C(CN1CCCCC1)c1ccccc1", "note": "(stereo not given)", "inhibition": "29.1%"}
{"smiles": "CS(=O)(=O)c1ccc(Cl)c(NC(=O)c2cccc(-n3cnnn3)c2)c1", "inhibition": "-11.3%"}
{"smiles": "CC(C)N(Cc1ccccc1)C(=S)NCc1ccccc1", "inhibition": "-3.69%"}
{"smiles": "COc1cccc(N2C(=O)CC(NNC(=O)c3cccs3)C2=O)c1", "note": "(stereo not given)", "inhibition": "-15.3%"}
{"smiles": "O=c1ccn(Cc2ccc(F)cc2)c2ccnc(C(F)(F)F)c12", "inhibition": "14.8%"}
{"smiles": "Cc1ccc(/C=C2\\SC(=S)N(CCCC(=O)Nc3ccccc3C(=O)O)C2=O)cc1", "inhibition": "40% (active)"}
{"smiles": "CCCn1c(CC)nc([N+](=O)[O-])c1Sc1ccc(F)cc1", "inhibition": "-3.5%"}
{"smiles": "Oc1cccc2c(NC(=S)Nc3ccc(SC(F)F)cc3)cccc12", "inhibition": "-23.5%"}
{"smiles": "CC(C)C[C@@H]1COc2cc(Br)ccc2S(=O)(=O)N1Cc1cn(CCC2OCCCO2)nn1", "inhibition": "-3.85%"}
{"smiles": "CCCSc1ccc2nc(-c3ccccc3)cn2c1", "inhibition": "-24.4%"}
{"smiles": "CC(=O)N(CCc1ccccc1)c1ccc2c(c1)C1CC2CCN1C(=O)OCc1ccccc1", "note": "(stereo not given)", "inhibition": "17%"}
{"smiles": "O=C(Nc1nccs1)c1cc2c(s1)CCCCC2", "inhibition": "0.43%"}
{"smiles": "Cn1cc(CN2CCN(CCO)CC2)c(-c2ccc(Oc3ccccc3)cc2)n1", "inhibition": "-9.32%"}
{"smiles": "CN(C)S(=O)(=O)c1cccc(NC(=O)CSc2ncnc3ccccc23)c1", "inhibition": "7.54%"}
